# PubChem BioAssay (NCI)
# The panel holds about 83,000 compounds, 20% with a hit somewhere; the sample as a whole holds those more often.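 The endpoint reported here, percent growth, reads 100 for growth as untreated, 0 for no net growth and -100 for all cells dead.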 Unmarked numbers belong to inactive results. Active and inactive are the calls of the source. How the source made its calls: active means growth percent below 10; inactive means the rest.
# Columns and labels:
# Assay in all cases: NCI-60 one-dose screen, 48 h (100 = growth as untreated, 0 = no growth, -100 = all killed)
# Details in all cases: 10 µM unless noted
# EKVX NSCLC = system: EKVX NSCLC
# SN12C renal = system: SN12C renal
# UO-31 renal = system: UO-31 renal
# TK-10 renal = system: TK-10 renal
# ACHN renal = system: ACHN renal
# CAKI-1 renal = system: CAKI-1 renal
# CCRF-CEM leukemia = system: CCRF-CEM leukemia
# MOLT-4 leukemia = system: MOLT-4 leukemia
# SR leukemia = system: SR leukemia
# RPMI-8226 leukemia = system: RPMI-8226 leukemia
# OVCAR-8 ovarian = system: OVCAR-8 ovarian
# OVCAR-5 ovarian = system: OVCAR-5 ovarian
# OVCAR-4 ovarian = system: OVCAR-4 ovarian
# SK-OV-3 ovarian = system: SK-OV-3 ovarian
# IGROV1 ovarian = system: IGROV1 ovarian
# OVCAR-3 ovarian = system: OVCAR-3 ovarian
# HS 578T breast = system: HS 578T breast
# NCI/ADR-RES ovarian = system: NCI/ADR-RES ovarian
# A498 renal = system: A498 renal
SMILES,growth (EKVX NSCLC),growth (SN12C renal),growth (UO-31 renal),growth (TK-10 renal),growth (ACHN renal),growth (CAKI-1 renal),growth (CCRF-CEM leukemia),growth (MOLT-4 leukemia),growth (SR leukemia),growth (RPMI-8226 leukemia),growth (OVCAR-8 ovarian),growth (OVCAR-5 ovarian),growth (OVCAR-4 ovarian),growth (SK-OV-3 ovarian),growth (IGROV1 ovarian),growth (OVCAR-3 ovarian),growth (HS 578T breast),growth (NCI/ADR-RES ovarian),growth (A498 renal)
COc1ccc(C(=O)/C=C/c2cccnc2Nc2cc(OC)c(OC)c(OC)c2)cc1,61.9%,8.5% (active),51.1%,44.9%,16.4%,32.2%,-16.5% (active),2.59% (active),-0.688% (active),-21.2% (active),-0.898% (active),37.7%,39.8%,24.7%,72%,11.5%,36.7%,4.44% (active),
O=C(N/N=C/c1ccccc1O)c1ccccc1Nc1ccnc(C(F)(F)F)c1,3.03% (active),26.8%,7.98% (active),34.3%,5.8% (active),-15.9% (active),,,-13.9% (active),,14.9%,20.6%,22.4%,11.4%,1.57% (active),35.7%,34.3%,7.23% (active),-5.76% (active)
O=C(Nc1cccc2[nH]c(C(F)(F)F)nc12)c1ccc(-n2cnnn2)cc1,,108%,75.9%,108%,99.5%,95.4%,28.6%,32.4%,79.5%,48.7%,89.4%,123%,90.5%,104%,95.5%,76.2%,108%,107%,83.1%
N#Cc1cnn(-c2nc3c(Cl)cccc3s2)c1N,,88.5%,83.2%,92.7%,67.4%,82.8%,91.1%,92.4%,89.9%,95.7%,80.8%,108%,-4.16% (active),78.1%,84%,98.1%,84.2%,82%,97.1%
CC(C)(CCCN=C(N)Nc1ccc(Cl)cc1)c1ccc(F)cc1,71.7%,,58.5%,72.4%,67.4%,74.7%,53.7%,37.7%,-13.6% (active),11%,87.3%,75.8%,54.4%,94.7%,55.2%,71.2%,83.2%,73.8%,77.6%
COc1ccccc1Nc1nc(-c2cc3cccc(C(F)(F)F)c3oc2=O)cs1,36.1%,,52%,,24.6%,9.18% (active),7.96% (active),14.9%,10.2%,16.8%,9.28% (active),,37.1%,31.3%,22.9%,-21.7% (active),31.4%,15%,-9.67% (active)
COc1cccc(/C=N/NC(=O)c2ccccc2Nc2ccnc(C(F)(F)F)c2)c1O,10.5%,21.2%,7.6% (active),28.7%,5.22% (active),-2.16% (active),,34.1%,30.3%,-18.8% (active),19.7%,20.7%,27.9%,8.06% (active),4.92% (active),43.2%,44.9%,6.84% (active),-13% (active)
FC(F)(F)c1nc2c(NCc3ccc(-c4ccccc4)cc3)cccc2[nH]1,,88.4%,57.5%,,81.6%,73.7%,44.8%,9% (active),7.78% (active),45%,77.2%,96.1%,88.9%,89.1%,85.8%,64.9%,71.7%,81%,48.7%
O=C(COc1cccc(/C=C2\COc3ccc(Cl)cc3C2=O)c1)c1ccc(Cl)cc1,101%,97.3%,69.3%,98.4%,91%,84.2%,2.99% (active),41.2%,,-11.4% (active),91.7%,81.1%,90.5%,99%,38.3%,87.4%,,84%,
COc1cc2c(cc1-c1c(C)noc1C)ncc1nc(C3CCOCC3)n([C@H](C)COC(F)F)c12,50.4%,57%,15.7%,25.3%,34.6%,26.7%,48.3%,,28.3%,18%,42.6%,68.4%,47.9%,1.35% (active),58.8%,35.2%,16.8%,38.4%,-13.5% (active)
COc1ccc(-c2nnc(SCC(=O)c3ccc(Cl)cc3)o2)cc1,101%,,99.8%,95.9%,102%,98.1%,114%,109%,105%,101%,99%,93.3%,98%,104%,105%,103%,109%,95.6%,100%
Clc1ccc2c(NCCNc3nc(N4CCCCC4)nc4ccccc34)ccnc2c1,32.9%,-2.91% (active),-97.6% (active),-32.5% (active),-72.8% (active),,0.574% (active),7.69% (active),-29.5% (active),-41.6% (active),-30.5% (active),25.4%,34.2%,-2.73% (active),30.4%,-64.7% (active),37.9%,25.4%,
CC(=O)O[C@H]1CC[C@]2(C)[C@H]3CC=C4[C@@H]5CC(C)(C)CC[C@]5(C(=O)NCCNCCNCCN)CC[C@@]4(C)[C@]3(C)CC[C@H]2C1(C)C,81.9%,89.5%,79.1%,97.2%,-25.4% (active),77.8%,-9.21% (active),-13% (active),,-23.7% (active),-0.659% (active),10%,34.9%,101%,46.9%,-30.6% (active),,74.6%,54.6%
Cc1cc(N[C@@H]2CCC[C@H](Nc3ccnc4cc(Cl)ccc34)C2)nc(N2CCCCCC2)n1,7.62% (active),-74.8% (active),-95.6% (active),-67.7% (active),-85.5% (active),,-23.1% (active),-18.5% (active),-57.4% (active),-52.2% (active),-43% (active),-15.8% (active),-5.16% (active),-51.9% (active),-45.5% (active),-58.8% (active),-46.8% (active),-39.8% (active),-87.6% (active)
C/C1=C\CC[C@@]2(C)O[C@H]2[C@H]2OC(=O)C(CN3CCN(CC4C(=O)O[C@H]5[C@H]4CC/C(C)=C/CC[C@@]4(C)O[C@@H]54)CC3)[C@@H]2CC1 (stereo not given in full),96.8%,,96.7%,89.7%,87.1%,94%,58%,84.3%,66%,79%,91.5%,103%,103%,110%,101%,79.7%,98.7%,101%,114%
Cc1ccc(C(SCC(N)C(=O)O)(c2ccccc2)c2ccc(C)cc2)cc1 (stereo not given),43.1%,29.9%,38.6%,60.7%,56.3%,,6.28% (active),13.8%,-29.8% (active),,-32.5% (active),6.69% (active),61.5%,28.6%,-32% (active),-48% (active),-45.6% (active),7.01% (active),29%
COc1ccc(C(=O)c2sc3nc(C)cc(C)c3c2N)cc1OC,,102%,87.3%,88.7%,88.2%,99.5%,98.2%,96.4%,83.5%,96%,65.7%,104%,85.3%,77.6%,88.8%,94.8%,91.2%,90.2%,87.5%
CN1C(=O)C2(SCC(C(=O)NCc3ccccc3)N2C(=O)C2CCCCC2)c2ccccc21 (stereo not given),86.8%,102%,64%,115%,104%,,102%,78.7%,83.3%,95%,92%,105%,88.1%,114%,88%,90.5%,89.3%,94.2%,98.9%
C=C1C(=O)O[C@H]2[C@H]1CC/C(COC(=O)c1cc3cc(OC)ccc3[nH]1)=C\CC[C@@]1(C)O[C@@H]21,-86.2% (active),-80.8% (active),-95.6% (active),-97% (active),-93.9% (active),-95.1% (active),-21% (active),-14.6% (active),,-20.3% (active),-66.9% (active),-58.6% (active),-81.5% (active),50.6%,-77.1% (active),-97.4% (active),-3.89% (active),-0.39% (active),
CCOc1ccc(-n2nc(C(=O)Nc3cc(OC)c(OC)c(OC)c3)nc2-c2cc(OC)c(OC)c(OC)c2)cc1,96.1%,,52.6%,104%,85.7%,77.4%,66.5%,67.5%,40.7%,55.7%,74%,102%,68.1%,99.7%,90.8%,86.9%,65.6%,85.8%,67.3%
Cc1nc2c3c(-c4ccccc4)c(-c4ccccc4)oc3ncn2n1,88.9%,96.5%,83.9%,108%,94.6%,88.6%,96.7%,89.9%,,,97.3%,95.4%,83%,93%,94.7%,111%,95.8%,94.1%,
COc1cc2c(cc1O)CC[C@@H]1[C@@H]2CC[C@]2(C)[C@@H](OCCCN(C)C)CC[C@@H]12,0.0282% (active),,-79.6% (active),-6.67% (active),-62.8% (active),10.9%,-7.19% (active),-21.1% (active),-36.2% (active),-32.9% (active),-34.2% (active),2.83% (active),-15% (active),-59.1% (active),-35.2% (active),-55.5% (active),-38.2% (active),-23.4% (active),-53.6% (active)
CSc1ccc(-c2ccccc(=O)c2O)cc1,11.5%,11.9%,-17.8% (active),33.4%,6.58% (active),,3.72% (active),2.65% (active),5.18% (active),10.1%,14.6%,52.9%,32.5%,11.8%,12.7%,25.1%,56.4%,5.46% (active),36.2%
COc1ccc(C(=O)c2sc3nc4c(c(-c5cccnc5)c3c2N)CCCC4)cc1OC,,69.8%,63.8%,90%,77.1%,82.8%,55.5%,,37.8%,4.67% (active),85%,86.4%,74%,104%,117%,89.9%,65.8%,89.3%,48.1%
CCn1c(Cc2ccccc2Nc2c(Cl)cccc2Cl)nnc1SCC(=O)NN1C(=O)/C(=C/c2cc(OC)c(O)c(OC)c2)SC1=S,60.2%,54.8%,59.6%,70%,58.9%,37%,19.1%,,21.4%,47%,60%,55.5%,74%,23.2%,42.9%,,5.34% (active),88.6%,20.6%
